{"source": "the supplement of paper PMC11732987", "about": "“Enantioselective OTUD7B fragment discovery through chemoproteomics screening and high-throughput optimisation” (Communications Chemistry, 2025)", "test_in_all_cases": "log2 ratio of Biotin-Ahx-Ub-VS probe labelling (fragment/DMSO); higher = less target engagement (more negative = stronger competition), active = hit call of the paper (q ≤ 0.05, log2 ratio ≤ -1)", "details_in_all_cases": "compound concentration: 200 uM; treatment time: 3 h", "key": {"USP19": {"target": "T1, USP19 (UniProt O94966)", "T1 sequence (whole entry)": "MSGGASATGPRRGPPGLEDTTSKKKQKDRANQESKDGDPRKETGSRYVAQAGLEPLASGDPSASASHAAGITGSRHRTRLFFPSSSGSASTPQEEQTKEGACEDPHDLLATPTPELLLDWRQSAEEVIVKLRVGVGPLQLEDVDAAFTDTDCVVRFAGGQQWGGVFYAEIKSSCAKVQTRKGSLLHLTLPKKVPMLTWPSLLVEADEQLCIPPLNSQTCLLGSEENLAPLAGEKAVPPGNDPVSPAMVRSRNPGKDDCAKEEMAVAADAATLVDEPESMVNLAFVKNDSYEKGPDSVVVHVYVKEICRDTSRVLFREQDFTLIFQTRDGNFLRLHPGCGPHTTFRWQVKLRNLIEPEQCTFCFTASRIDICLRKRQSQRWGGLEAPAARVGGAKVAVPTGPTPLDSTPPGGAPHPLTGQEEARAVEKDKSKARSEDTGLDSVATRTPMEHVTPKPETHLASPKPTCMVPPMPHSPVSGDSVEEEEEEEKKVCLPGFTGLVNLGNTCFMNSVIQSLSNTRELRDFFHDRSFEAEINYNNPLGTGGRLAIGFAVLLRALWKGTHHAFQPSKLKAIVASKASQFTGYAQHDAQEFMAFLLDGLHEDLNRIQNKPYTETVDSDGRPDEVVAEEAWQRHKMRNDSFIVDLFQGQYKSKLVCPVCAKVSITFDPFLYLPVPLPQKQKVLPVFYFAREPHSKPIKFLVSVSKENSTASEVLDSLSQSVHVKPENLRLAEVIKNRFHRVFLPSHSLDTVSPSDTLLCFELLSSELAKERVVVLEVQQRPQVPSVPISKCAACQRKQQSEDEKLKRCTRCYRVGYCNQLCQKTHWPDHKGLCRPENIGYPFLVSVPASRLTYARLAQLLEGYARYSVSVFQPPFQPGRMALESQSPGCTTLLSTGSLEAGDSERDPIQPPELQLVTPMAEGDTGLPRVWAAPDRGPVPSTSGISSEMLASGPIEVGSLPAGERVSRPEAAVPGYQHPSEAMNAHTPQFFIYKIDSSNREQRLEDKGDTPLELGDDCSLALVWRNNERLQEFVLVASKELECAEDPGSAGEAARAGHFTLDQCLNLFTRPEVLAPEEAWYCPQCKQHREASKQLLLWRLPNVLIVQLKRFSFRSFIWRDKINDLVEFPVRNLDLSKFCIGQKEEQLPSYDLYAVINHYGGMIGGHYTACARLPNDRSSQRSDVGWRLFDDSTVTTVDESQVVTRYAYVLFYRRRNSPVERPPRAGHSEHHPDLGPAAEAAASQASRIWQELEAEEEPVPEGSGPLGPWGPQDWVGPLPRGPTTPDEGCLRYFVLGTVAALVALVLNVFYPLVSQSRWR", "outline": "(§1)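 The table lists average log2 ratios of fragment over vehicle, from an unpaired t-test on global-median-normalised Spectronaut label-free quantities. Proteins with ≥2 unique peptides were used. Samples were HEK293T lysate (495 µg) treated in triplicate with fragment at 200 µM or vehicle for 3 h, then with Biotin-Ahx-Ub-VS (0.5 µM final) for 1 h, with labelled DUBs NeutrAvidin-enriched and run by diaPASEF LC-MS/MS.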"}, "USP24": {"target": "USP24 (UniProt Q9UPU5)", "sequence (Q9UPU5 whole entry)": "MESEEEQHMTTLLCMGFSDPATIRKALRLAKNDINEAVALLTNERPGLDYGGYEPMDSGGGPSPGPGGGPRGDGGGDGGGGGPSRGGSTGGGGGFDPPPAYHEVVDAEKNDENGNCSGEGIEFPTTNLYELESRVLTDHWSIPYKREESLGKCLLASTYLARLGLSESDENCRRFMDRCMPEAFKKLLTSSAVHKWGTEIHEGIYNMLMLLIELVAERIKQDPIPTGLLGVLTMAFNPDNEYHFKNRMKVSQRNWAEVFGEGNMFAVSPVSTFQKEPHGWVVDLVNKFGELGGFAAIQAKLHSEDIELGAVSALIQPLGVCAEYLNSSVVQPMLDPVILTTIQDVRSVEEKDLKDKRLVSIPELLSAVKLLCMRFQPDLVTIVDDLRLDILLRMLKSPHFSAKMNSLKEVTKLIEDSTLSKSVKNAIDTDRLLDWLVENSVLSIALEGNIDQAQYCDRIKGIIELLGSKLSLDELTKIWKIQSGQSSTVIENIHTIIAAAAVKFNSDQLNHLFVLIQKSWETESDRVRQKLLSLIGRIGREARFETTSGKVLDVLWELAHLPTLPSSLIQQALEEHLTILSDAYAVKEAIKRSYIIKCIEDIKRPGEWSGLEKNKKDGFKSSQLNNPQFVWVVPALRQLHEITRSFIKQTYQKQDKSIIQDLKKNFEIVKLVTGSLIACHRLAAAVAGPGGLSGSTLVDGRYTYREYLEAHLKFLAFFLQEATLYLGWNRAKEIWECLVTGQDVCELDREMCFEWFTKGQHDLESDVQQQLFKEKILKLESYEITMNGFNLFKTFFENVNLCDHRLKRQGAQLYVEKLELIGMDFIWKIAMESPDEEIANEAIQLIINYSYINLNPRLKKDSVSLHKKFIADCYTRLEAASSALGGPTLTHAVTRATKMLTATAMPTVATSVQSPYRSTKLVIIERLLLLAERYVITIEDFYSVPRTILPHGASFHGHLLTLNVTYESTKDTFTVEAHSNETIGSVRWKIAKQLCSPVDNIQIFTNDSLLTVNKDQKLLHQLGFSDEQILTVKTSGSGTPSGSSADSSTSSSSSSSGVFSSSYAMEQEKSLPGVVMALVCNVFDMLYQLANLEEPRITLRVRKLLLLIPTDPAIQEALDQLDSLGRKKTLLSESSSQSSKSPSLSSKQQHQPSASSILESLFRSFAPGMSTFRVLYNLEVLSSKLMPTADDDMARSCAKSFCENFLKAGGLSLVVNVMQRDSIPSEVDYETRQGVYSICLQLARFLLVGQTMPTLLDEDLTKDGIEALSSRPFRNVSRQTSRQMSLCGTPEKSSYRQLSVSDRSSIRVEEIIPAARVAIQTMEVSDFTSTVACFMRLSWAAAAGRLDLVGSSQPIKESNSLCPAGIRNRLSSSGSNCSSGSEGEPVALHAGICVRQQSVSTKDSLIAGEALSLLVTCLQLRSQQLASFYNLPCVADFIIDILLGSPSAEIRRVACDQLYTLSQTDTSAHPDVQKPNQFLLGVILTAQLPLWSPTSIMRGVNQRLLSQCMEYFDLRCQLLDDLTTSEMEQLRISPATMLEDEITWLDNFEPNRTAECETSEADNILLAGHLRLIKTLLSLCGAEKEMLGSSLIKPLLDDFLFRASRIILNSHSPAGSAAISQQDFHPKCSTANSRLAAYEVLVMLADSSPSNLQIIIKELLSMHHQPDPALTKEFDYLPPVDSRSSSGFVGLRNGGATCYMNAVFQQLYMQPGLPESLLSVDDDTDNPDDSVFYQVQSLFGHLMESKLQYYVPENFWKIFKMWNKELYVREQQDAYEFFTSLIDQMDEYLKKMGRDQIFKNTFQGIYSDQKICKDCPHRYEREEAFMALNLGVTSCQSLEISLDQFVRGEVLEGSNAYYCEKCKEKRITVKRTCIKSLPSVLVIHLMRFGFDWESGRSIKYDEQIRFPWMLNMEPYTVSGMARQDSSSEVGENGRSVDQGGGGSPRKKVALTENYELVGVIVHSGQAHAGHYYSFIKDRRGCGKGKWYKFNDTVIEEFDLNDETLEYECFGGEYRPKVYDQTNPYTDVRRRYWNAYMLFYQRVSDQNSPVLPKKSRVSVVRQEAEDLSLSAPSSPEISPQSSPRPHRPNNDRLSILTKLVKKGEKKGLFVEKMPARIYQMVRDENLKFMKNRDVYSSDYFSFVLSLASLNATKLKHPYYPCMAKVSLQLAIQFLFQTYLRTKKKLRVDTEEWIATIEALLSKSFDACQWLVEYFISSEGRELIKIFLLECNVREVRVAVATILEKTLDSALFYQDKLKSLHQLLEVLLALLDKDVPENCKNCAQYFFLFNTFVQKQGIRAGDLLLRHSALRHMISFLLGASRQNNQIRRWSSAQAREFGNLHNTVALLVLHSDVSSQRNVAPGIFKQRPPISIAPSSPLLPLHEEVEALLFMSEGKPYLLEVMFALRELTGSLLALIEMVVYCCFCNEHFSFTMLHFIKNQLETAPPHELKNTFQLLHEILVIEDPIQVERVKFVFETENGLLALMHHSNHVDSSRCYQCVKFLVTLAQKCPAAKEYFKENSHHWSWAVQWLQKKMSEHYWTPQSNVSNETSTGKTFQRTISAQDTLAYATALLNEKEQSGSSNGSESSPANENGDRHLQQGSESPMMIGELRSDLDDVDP", "outline": "as §1"}, "USP25": {"target": "T2, USP25 (UniProt Q9UHP3)", "T2 sequence (whole entry)": "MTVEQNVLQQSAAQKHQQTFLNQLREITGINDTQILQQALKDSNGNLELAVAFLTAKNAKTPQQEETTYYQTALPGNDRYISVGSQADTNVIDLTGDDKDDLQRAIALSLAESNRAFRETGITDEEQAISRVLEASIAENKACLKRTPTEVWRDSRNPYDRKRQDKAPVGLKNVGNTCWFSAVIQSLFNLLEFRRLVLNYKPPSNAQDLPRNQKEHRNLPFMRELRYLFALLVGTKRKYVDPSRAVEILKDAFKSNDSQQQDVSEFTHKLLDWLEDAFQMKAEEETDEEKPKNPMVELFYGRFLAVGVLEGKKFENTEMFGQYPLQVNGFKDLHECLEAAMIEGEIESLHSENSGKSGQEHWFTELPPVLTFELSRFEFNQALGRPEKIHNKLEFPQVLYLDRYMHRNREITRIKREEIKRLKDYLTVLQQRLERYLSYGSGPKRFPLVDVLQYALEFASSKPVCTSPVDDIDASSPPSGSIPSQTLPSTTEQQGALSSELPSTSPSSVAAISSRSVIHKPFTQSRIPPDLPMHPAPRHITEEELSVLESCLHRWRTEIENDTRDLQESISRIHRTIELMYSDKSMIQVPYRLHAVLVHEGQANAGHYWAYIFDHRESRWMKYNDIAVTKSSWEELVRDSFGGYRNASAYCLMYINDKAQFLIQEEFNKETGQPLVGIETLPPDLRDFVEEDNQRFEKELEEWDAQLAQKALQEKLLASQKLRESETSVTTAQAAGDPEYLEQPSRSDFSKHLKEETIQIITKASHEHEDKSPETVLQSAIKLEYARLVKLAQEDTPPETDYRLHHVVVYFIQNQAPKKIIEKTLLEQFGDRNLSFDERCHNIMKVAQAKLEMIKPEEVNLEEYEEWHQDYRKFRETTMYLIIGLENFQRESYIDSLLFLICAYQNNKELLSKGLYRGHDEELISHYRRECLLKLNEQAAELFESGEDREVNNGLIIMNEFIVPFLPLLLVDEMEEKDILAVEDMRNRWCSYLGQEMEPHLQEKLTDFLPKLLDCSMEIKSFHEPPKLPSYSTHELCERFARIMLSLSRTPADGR", "outline": "as §1"}, "USP28": {"target": "T3, USP28 (UniProt Q96RU2)", "T3 sequence (whole entry)": "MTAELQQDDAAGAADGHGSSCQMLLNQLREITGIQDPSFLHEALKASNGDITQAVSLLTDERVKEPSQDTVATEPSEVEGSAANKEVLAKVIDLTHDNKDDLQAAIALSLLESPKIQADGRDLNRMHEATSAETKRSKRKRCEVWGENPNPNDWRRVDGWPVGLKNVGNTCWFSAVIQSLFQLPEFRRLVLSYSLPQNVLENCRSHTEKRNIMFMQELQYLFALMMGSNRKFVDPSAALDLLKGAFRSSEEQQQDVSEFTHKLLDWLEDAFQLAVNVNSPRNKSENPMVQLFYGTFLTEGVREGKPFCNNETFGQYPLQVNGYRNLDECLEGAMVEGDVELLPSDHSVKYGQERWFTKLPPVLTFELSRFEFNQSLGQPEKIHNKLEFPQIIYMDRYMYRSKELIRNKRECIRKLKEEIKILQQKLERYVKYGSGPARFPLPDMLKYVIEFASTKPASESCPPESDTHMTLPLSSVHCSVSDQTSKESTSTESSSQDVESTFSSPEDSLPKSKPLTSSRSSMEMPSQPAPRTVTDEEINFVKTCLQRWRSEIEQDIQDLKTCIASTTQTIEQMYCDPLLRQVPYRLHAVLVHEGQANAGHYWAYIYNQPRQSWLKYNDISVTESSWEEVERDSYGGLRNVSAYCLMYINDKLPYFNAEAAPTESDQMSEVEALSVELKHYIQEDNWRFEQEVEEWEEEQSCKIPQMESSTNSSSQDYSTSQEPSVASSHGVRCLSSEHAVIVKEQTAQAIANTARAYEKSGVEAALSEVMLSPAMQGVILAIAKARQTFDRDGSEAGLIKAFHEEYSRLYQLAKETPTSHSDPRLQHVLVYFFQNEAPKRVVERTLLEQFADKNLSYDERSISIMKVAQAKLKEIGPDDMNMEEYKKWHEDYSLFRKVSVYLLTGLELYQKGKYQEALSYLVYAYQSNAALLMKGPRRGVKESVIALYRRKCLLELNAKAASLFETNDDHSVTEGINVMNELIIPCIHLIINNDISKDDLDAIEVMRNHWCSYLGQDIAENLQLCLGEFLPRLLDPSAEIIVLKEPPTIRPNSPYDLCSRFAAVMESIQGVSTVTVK", "outline": "as §1"}}, "note": "Unmarked numbers belong to inactive results."}
{"compound": "Cl.O=C(CCl)NCCN1CCc2ccccc21", "values": [{"measurement": "log2 ratio of Biotin-Ahx-Ub-VS probe labelling", "setting": "USP19", "result": -0.976}, {"measurement": "log2 ratio of Biotin-Ahx-Ub-VS probe labelling", "setting": "USP24", "result": "-1.05 (active)"}, {"measurement": "log2 ratio of Biotin-Ahx-Ub-VS probe labelling", "setting": "USP25", "result": -0.576}, {"measurement": "log2 ratio of Biotin-Ahx-Ub-VS probe labelling", "setting": "USP28", "result": "-1.11 (active)"}]}
